# PubChem BioAssay (NCI)
# Compounds without any hit were thinned out: in the full panel of roughly 79,000, 15% have a hit. The source made the active and inactive calls. Rule as the data show it: active = growth inhibition above about 70%; inactive = the rest.
# Assay: NCI Yeast Anticancer Drug Screen. Data for the rad14 strain (AID 159);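 also: 0% = growth of vehicle-treated control cultures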
# Conditions: S. cerevisiae rad14 strain growth inhibition; at 3.7 µM; hits give high values
# Outline: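 Here, inhibition of yeast growth was measured after compound exposure, using a strain with a genetic defect in DNA damage repair and vehicle-treated cultures as the reference.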
row,SMILES,growth inhibition
1,COc1ccc(/C=C2\CCc3ccccc3C2=O)cc1OC,-13% (inactive)
2,O=Cc1ccccc1B(O)O,13% (inactive)
3,O=C(O)[C@H]1[C@@H](C2CCCCC2)O[C@@H](C2CCCCC2)O[C@H]1C(F)(F)F,-1% (inactive)
4,CN(NC(=O)/C(=C/C=C/c1ccccc1)NC(=O)c1ccccc1)C1=C(Cl)C(=O)[N+](c2ccccc2)=CC1,-4% (inactive)
5,CCCCOc1ccc(Nc2c3ccccc3nc3ccccc23)cc1,-66% (inactive)
6,N#C/C(=C1C=C/C(=N\O)C(Cl)=C\1)c1ccccc1,8% (inactive)
7,COc1ccc(C(=O)OCCc2ccccc2)cc1,0% (inactive)
8,Cc1c2ccncc2c(C)c2c1oc1ccccc12,29% (inactive)
9,CCCC#CCOC(=O)c1cc([N+](=O)[O-])cc([N+](=O)[O-])c1,28% (inactive)
10,Nc1nc(Nc2ccccc2)nc(Nc2ccccc2)n1,1% (inactive)
11,COc1ccc(/C=C2\S/C(=N/Nc3nc(-c4ccccc4)cs3)NC2=O)cc1OC,45% (inactive)
12,CC(O)CN1C(=O)c2cccc3cc([N+](=O)[O-])cc(c23)C1=O (stereo not given),12% (inactive)
13,COC1=C(N=[N+]=[N-])C(=O)c2ncccc2C1=O,10% (inactive)
14,CCN(CC)c1ccc(N=Nc2cc(S(=O)(=O)O)ccc2O)c(O)c1,-9% (inactive)
15,O=C1C(C(O)(C(F)(F)F)C(F)(F)F)CCC1C(O)(C(F)(F)F)C(F)(F)F (stereo not given),6% (inactive)
16,CN(C)CCNC(=O)c1cccc2nc3c(ccc4ccccc43)nc12,2% (inactive)
17,O=S(=O)(CCC[C@H]1[C@@H](CCOCc2ccccc2)C2CCCN1O2)c1ccccc1 (stereo not given in full),-3% (inactive)
18,CCC(C)/C(C)=N/NC(N)=O (stereo not given),0% (inactive)
19,CC1=Cc2ccc(C)cc2C(=O)C1=O,31% (inactive)
20,C=Cc1c(C)c(O)cc2c1-c1ccc(O)c(C)c1CC2,-21% (inactive)
21,NCC(O)CSCc1ccc(Cl)cc1 (stereo not given),-2% (inactive)
22,C[n+]1c(-c2ccc(NC(=O)c3ccc(C(=O)Nc4ccc(-c5cn6ccccc6[n+]5C)cc4)cc3)cc2)cn2ccccc21,-2% (inactive)
23,CNC(=O)OCc1c(COC(=O)NC)c(C)n(-c2ccc(Cl)c(Cl)c2)c1C,-16% (inactive)
24,[O-]c1c2cc(-[n+]3c(-c4ccccc4)cc(-c4ccccc4)cc3-c3ccccc3)cc1COCCOCCOCCOCCOC2,1% (inactive)
25,C[Si](C)(C)Cc1ccccc1C(=O)O,-4% (inactive)

# Same assay, conditions: S. cerevisiae rad14 strain growth inhibition; at 11.0 µM; hits give high values
row,SMILES,growth inhibition
1,COc1ccc(/C=C2\CCc3ccccc3C2=O)cc1OC,-20% (inactive)
2,O=Cc1ccccc1B(O)O,90% (active)
3,O=C(O)[C@H]1[C@@H](C2CCCCC2)O[C@@H](C2CCCCC2)O[C@H]1C(F)(F)F,0% (inactive)
4,CN(NC(=O)/C(=C/C=C/c1ccccc1)NC(=O)c1ccccc1)C1=C(Cl)C(=O)[N+](c2ccccc2)=CC1,2% (inactive)
5,CCCCOc1ccc(Nc2c3ccccc3nc3ccccc23)cc1,43% (inactive)
6,N#C/C(=C1C=C/C(=N\O)C(Cl)=C\1)c1ccccc1,15% (inactive)
7,COc1ccc(C(=O)OCCc2ccccc2)cc1,-6% (inactive)
8,Cc1c2ccncc2c(C)c2c1oc1ccccc12,48% (inactive)
9,CCCC#CCOC(=O)c1cc([N+](=O)[O-])cc([N+](=O)[O-])c1,98% (active)
10,Nc1nc(Nc2ccccc2)nc(Nc2ccccc2)n1,1% (inactive)
11,COc1ccc(/C=C2\S/C(=N/Nc3nc(-c4ccccc4)cs3)NC2=O)cc1OC,84% (active)
12,CC(O)CN1C(=O)c2cccc3cc([N+](=O)[O-])cc(c23)C1=O (stereo not given),14% (inactive)
13,COC1=C(N=[N+]=[N-])C(=O)c2ncccc2C1=O,44% (inactive)
14,CCN(CC)c1ccc(N=Nc2cc(S(=O)(=O)O)ccc2O)c(O)c1,3% (inactive)
15,O=C1C(C(O)(C(F)(F)F)C(F)(F)F)CCC1C(O)(C(F)(F)F)C(F)(F)F (stereo not given),14% (inactive)
16,CN(C)CCNC(=O)c1cccc2nc3c(ccc4ccccc43)nc12,14% (inactive)
17,O=S(=O)(CCC[C@H]1[C@@H](CCOCc2ccccc2)C2CCCN1O2)c1ccccc1 (stereo not given in full),3% (inactive)
18,CCC(C)/C(C)=N/NC(N)=O (stereo not given),1% (inactive)
19,CC1=Cc2ccc(C)cc2C(=O)C1=O,79% (active)
20,C=Cc1c(C)c(O)cc2c1-c1ccc(O)c(C)c1CC2,-19% (inactive)
21,NCC(O)CSCc1ccc(Cl)cc1 (stereo not given),3% (inactive)
22,C[n+]1c(-c2ccc(NC(=O)c3ccc(C(=O)Nc4ccc(-c5cn6ccccc6[n+]5C)cc4)cc3)cc2)cn2ccccc21,13% (inactive)
23,CNC(=O)OCc1c(COC(=O)NC)c(C)n(-c2ccc(Cl)c(Cl)c2)c1C,25% (inactive)
24,[O-]c1c2cc(-[n+]3c(-c4ccccc4)cc(-c4ccccc4)cc3-c3ccccc3)cc1COCCOCCOCCOCCOC2,1% (inactive)
25,C[Si](C)(C)Cc1ccccc1C(=O)O,0% (inactive)
